The values below come from PubChem BioAssay (NCI).

Each structure is given as a SMILES string. Where “and” joins values, the source holds several entries; their conditions need not be identical. Equal values may be shown once. This is part of a sample that, as a whole, favours compounds with a hit. Of some 79,000 tested, about 15% had one in any assay. Some compounds were tested as several samples or in several runs, with calls that do not always agree. Calls of active or inactive are those of the source. Rule as the data show it: active = growth inhibition above about 70%; inactive = the rest.

A short description of assay [1]: NCI Yeast Anticancer Drug Screen. Data for the rad50 strain (AID 155).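 Also: 0% = growth of vehicle-only cultures of the same strain.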 The following applies: S. cerevisiae rad50 strain growth inhibition, stronger effect = higher value. Summed up: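 Relative growth inhibition (compound vs vehicle) was measured in yeast with a defined repair-gene alteration.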
A short description of assay [2]: NCI Yeast Anticancer Drug Screen. Data for the mec2-1 strain (AID 157). The following applies: S. cerevisiae mec2-1 strain, stronger effect = higher value. In outline: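 Cells of the genetically defined mec2-1 yeast strain are incubated with test compound. Inhibition of growth is calculated against vehicle-treated controls.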
A short description of assay [3]: NCI Yeast Anticancer Drug Screen. Data for the sgs1 mgt1 strain (AID 161).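 Also: 0% = growth of cultures given vehicle only.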 The note with it: S. cerevisiae sgs1 mgt1 strain, stronger effect = higher value. Summed up: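 Read-out: growth inhibition vs vehicle controls. Cells: mutant yeast strain deficient in DNA damage repair.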
The nature of assay [4]: NCI Yeast Anticancer Drug Screen. Data for the cln2 rad14 strain (AID 165).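 Also: 0% = growth equal to vehicle treated cultures.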 The following applies: S. cerevisiae cln2 rad14 strain, stronger effect = higher value. Summed up: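 The screen exposed genetically defined yeast (cln2 rad14) to test compounds and scored growth inhibition relative to vehicle-treated controls.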
The nature of assay [5]: NCI Yeast Anticancer Drug Screen. Data for the bub3 strain (AID 167). The note with it: S. cerevisiae bub3 mutant strain, stronger effect = higher value. Summed up: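 Screening used yeast with an engineered genetic alteration affecting cell cycle control. Compound-exposed cultures were compared with vehicle cultures, and reduced growth was taken as inhibition.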
Assay [6] in a line: NCI Yeast Anticancer Drug Screen. Data for the mlh1 rad18 strain (AID 175). The note with it: S. cerevisiae mlh1 rad18 strain growth inhibition, stronger effect = higher value. In outline: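 Compound-treated yeast growth, normalised to vehicle controls. Strain bears defined DNA repair mutations.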
[7] abbreviates: at 5.0 µM (retest, dose inferred, filed as 0.5).
Where [8] appears, read: at 50.0 µM (retest, dose inferred, filed as 5.0).

With `COC1OC2COC(c3ccccc3)OC2C(O)C1OS(=O)(=O)c1ccc(C)cc1` (configuration not stated), the growth inhibition is -3% (inactive) in assay [1] (setting [7]); 1% (inactive) in assay [1] (setting [8]); 46.5% (inactive) and 3.9% (inactive) in assay [1] (at 50.0 µM); 0% (inactive) in assay [2] (setting [7]); 51% (inactive) in assay [2] (setting [8]); 46.4% (inactive) and 2.7% (inactive) in assay [2] (at 50.0 µM). In addition, the growth inhibition was -7% (inactive) in assay [3] (setting [7]); 46% (inactive) in assay [3] (setting [8]); 74.6% (active) and 16.9% (inactive) in assay [3] (at 50.0 µM); -10% (inactive) in assay [4] (setting [7]); -8% (inactive) in assay [4] (setting [8]); 31.8% (inactive) and -1.35% (inactive) in assay [4] (at 50.0 µM). In addition, the growth inhibition in assay [5] (setting [7]) was -3% (inactive); in assay [5] (setting [8]), 2% (inactive); in assay [5] (at 50.0 µM), 32.3% (inactive) and -1.1% (inactive); in assay [6] (setting [7]) it was -1% (inactive); in assay [6] (setting [8]), 49% (inactive); in assay [6] (at 50.0 µM), 63.1% (inactive) and 0.65% (inactive).

Turning to `Cc1cc(C)nc(NS(=O)(=O)c2ccc(Nc3c4ccccc4nc4c(C(=O)NCCCN(CCO)CCO)cccc34)cc2)n1`, the growth inhibition in assay [1] (setting [7]) was -20% (inactive); in assay [1] (setting [8]), 20% (inactive); in assay [1] (at 50.0 µM) it was 45% (inactive); in assay [2] (setting [7]), -13% (inactive); in assay [2] (setting [8]), -14% (inactive); in assay [2] (at 50.0 µM), 25.8% (inactive). Besides, the growth inhibition in assay [3] (setting [7]) is -2% (inactive); in assay [3] (setting [8]), -5% (inactive); in assay [3] (at 50.0 µM), -4.65% (inactive); in assay [4] (setting [7]), 70% (active); in assay [4] (setting [8]) it was 5% (inactive); in assay [4] (at 50.0 µM) it was 74.3% (active). Also, the growth inhibition in assay [5] (setting [7]) is -14% (inactive); in assay [5] (setting [8]), 3% (inactive); in assay [5] (at 50.0 µM) it was 78.2% (active); in assay [6] (setting [7]) it was -7% (inactive); in assay [6] (setting [8]) it was 1% (inactive); in assay [6] (at 50.0 µM) it was 60.2% (inactive).

Consider `O=C(C(=Cc1ccccc1)C(=O)c1ccccc1)c1ccccc1`, for which the growth inhibition in assay [1] (setting [7]) was 42% (inactive); in assay [1] (setting [8]), 92% (active); in assay [1] (at 50.0 µM) it was 86.5% (active) and 21.2% (inactive); in assay [2] (setting [7]), 54% (inactive); in assay [2] (setting [8]), 95% (active); in assay [2] (at 50.0 µM), 90.5% (active) and 7.7% (inactive). In addition, the growth inhibition in assay [3] (setting [7]) was 50% (inactive); in assay [3] (setting [8]), 95% (active); in assay [3] (at 50.0 µM), 89.5% (active) and 18.9% (inactive); in assay [4] (setting [7]) it was 50% (inactive); in assay [4] (setting [8]), 89% (active); in assay [4] (at 50.0 µM) it was 83.8% (active) and -79.9% (inactive). Further, the growth inhibition was 84% (active) in assay [5] (setting [7]); 96% (active) in assay [5] (setting [8]); 88% (active) and 51.6% (inactive) in assay [5] (at 50.0 µM); 69% (inactive) in assay [6] (setting [7]); 94% (active) in assay [6] (setting [8]); 87.8% (active) and 20.8% (inactive) in assay [6] (at 50.0 µM).

`CC1CP(c2ccccc2)(c2ccccc2)(c2ccccc2)OC1(C(=O)c1ccccc1)c1ccccc1` (configuration not stated): the growth inhibition in assay [1] (setting [7]) was -1% (inactive); in assay [1] (setting [8]), 9% (inactive); in assay [1] (at 50.0 µM) it was 93.9% (active); in assay [2] (setting [7]), 8% (inactive); in assay [2] (setting [8]) it was 7% (inactive); in assay [2] (at 50.0 µM), 99.3% (active). In addition, the growth inhibition in assay [3] (setting [7]) is -21% (inactive); in assay [3] (setting [8]), -1% (inactive); in assay [3] (at 50.0 µM) it was 99.3% (active); in assay [4] (setting [7]), -9% (inactive); in assay [4] (setting [8]), 2% (inactive); in assay [4] (at 50.0 µM) it was 98.9% (active). Moreover, the growth inhibition was -1% (inactive) in assay [5] (setting [7]); 11% (inactive) in assay [5] (setting [8]); 98.8% (active) in assay [5] (at 50.0 µM); -15% (inactive) in assay [6] (setting [7]); 29% (inactive) in assay [6] (setting [8]); 99.2% (active) in assay [6] (at 50.0 µM).

Turning to `COc1ccc(/C=C/NC=O)cc1`, the growth inhibition in assay [1] (setting [7]) was -2% (inactive); in assay [1] (setting [8]) it was -1% (inactive); in assay [1] (at 50.0 µM) it was -17.2% (inactive); in assay [2] (setting [7]), -3% (inactive); in assay [2] (setting [8]), 0% (inactive); in assay [2] (at 50.0 µM), 0.35% (inactive). The growth inhibition in assay [3] (setting [7]) is -2% (inactive); in assay [3] (setting [8]), -1% (inactive); in assay [3] (at 50.0 µM), -9.6% (inactive); in assay [4] (setting [7]), -2% (inactive); in assay [4] (setting [8]), 4% (inactive); in assay [4] (at 50.0 µM), -8.25% (inactive). In addition, the growth inhibition in assay [5] (setting [7]) is 1% (inactive); in assay [5] (setting [8]) it was 6% (inactive); in assay [5] (at 50.0 µM) it was 19.8% (inactive); in assay [6] (setting [7]), -3% (inactive); in assay [6] (setting [8]), -2% (inactive); in assay [6] (at 50.0 µM), 28.9% (inactive).

For `ClCCCN(CCCCl)c1ccc(C=Nc2cccc(Cl)c2)cc1`, the growth inhibition in assay [1] (setting [7]) was 16% (inactive); in assay [1] (setting [8]), 89% (active); in assay [1] (at 50.0 µM), 91.3% (active); in assay [2] (setting [7]), -4% (inactive); in assay [2] (setting [8]), 8% (inactive); in assay [2] (at 50.0 µM), -1.2% (inactive). In addition, the growth inhibition in assay [3] (setting [7]) was 24% (inactive); in assay [3] (setting [8]) it was 90% (active); in assay [3] (at 50.0 µM), 92.8% (active); in assay [4] (setting [7]), 8% (inactive); in assay [4] (setting [8]), 88% (active); in assay [4] (at 50.0 µM), 86.2% (active). The growth inhibition in assay [5] (setting [7]) was -4% (inactive); in assay [5] (setting [8]) it was -14% (inactive); in assay [5] (at 50.0 µM), -13% (inactive); in assay [6] (setting [7]), 17% (inactive); in assay [6] (setting [8]), 89% (active); in assay [6] (at 50.0 µM), 78.5% (active).

Consider `COc1ccc(-c2c(C#N)c(-c3ccc(C)cc3)n(NS(=O)(=O)c3ccccc3)c(=O)c2C#N)cc1`, for which the growth inhibition was 94% (active) in assay [1] (setting [7]); 97% (active) in assay [1] (setting [8]); 40.5% (inactive) in assay [1] (at 50.0 µM); 42% (inactive) in assay [2] (setting [7]); 94% (active) in assay [2] (setting [8]); 49.8% (inactive) in assay [2] (at 50.0 µM). In addition, the growth inhibition in assay [3] (setting [7]) is 41% (inactive); in assay [3] (setting [8]), 75% (active); in assay [3] (at 50.0 µM), 50.8% (inactive); in assay [4] (setting [7]) it was 49% (inactive); in assay [4] (setting [8]) it was 58% (inactive); in assay [4] (at 50.0 µM) it was 66% (inactive). In addition, the growth inhibition in assay [5] (setting [7]) is 47% (inactive); in assay [5] (setting [8]), 56% (inactive); in assay [5] (at 50.0 µM) it was 39.6% (inactive); in assay [6] (setting [7]), 91% (active); in assay [6] (setting [8]), 95% (active); in assay [6] (at 50.0 µM), 43% (inactive).

On to `O=P(C(=S)NC1CC2C=CC1C2)(c1ccccc1)c1ccccc1` (configuration not stated), for which the growth inhibition is 27% (inactive) in assay [1] (setting [7]); 93% (active) in assay [1] (setting [8]); 48% (inactive) in assay [1] (at 50.0 µM); 7% (inactive) in assay [2] (setting [7]); 94% (active) in assay [2] (setting [8]); 51.1% (inactive) in assay [2] (at 50.0 µM). For the same molecule, the growth inhibition in assay [3] (setting [7]) is 2% (inactive); in assay [3] (setting [8]), 90% (active); in assay [3] (at 50.0 µM), 26.4% (inactive); in assay [4] (setting [7]), 12% (inactive); in assay [4] (setting [8]), 85% (active); in assay [4] (at 50.0 µM), 73.4% (active). Besides, the growth inhibition in assay [5] (setting [7]) was -3% (inactive); in assay [5] (setting [8]), 92% (active); in assay [5] (at 50.0 µM), 34.1% (inactive); in assay [6] (setting [7]), -31% (inactive); in assay [6] (setting [8]), 90% (active); in assay [6] (at 50.0 µM) it was 86.7% (active).

Consider `CC(=O)OC1CCC2(C)C(CCC3C4CCC(OC(C)=O)C4(C)CCC32)O1` (configuration not stated), for which the growth inhibition in assay [1] (setting [7]) is -3% (inactive); in assay [1] (setting [8]), 79% (active); in assay [1] (at 50.0 µM), 36.2% (inactive); in assay [2] (setting [7]), 5% (inactive); in assay [2] (setting [8]), 95% (active); in assay [2] (at 50.0 µM), 15.1% (inactive). In addition, the growth inhibition in assay [3] (setting [7]) is -23% (inactive); in assay [3] (setting [8]), 70% (active); in assay [3] (at 50.0 µM) it was 43.6% (inactive); in assay [4] (setting [7]), -6% (inactive); in assay [4] (setting [8]) it was 41% (inactive); in assay [4] (at 50.0 µM) it was 15% (inactive). Also, the growth inhibition in assay [5] (setting [7]) is -2% (inactive); in assay [5] (setting [8]), 66% (inactive); in assay [5] (at 50.0 µM), 11.3% (inactive); in assay [6] (setting [7]), 6% (inactive); in assay [6] (setting [8]), 93% (active); in assay [6] (at 50.0 µM), 24.4% (inactive).
